Shown are actives, neighbours in structure and some others; about 4.1% of the full set was active somewhere.
hgDAF12 agonist: agonists of H. glycines DAF-12 nuclear receptor; HEK293 GAL4-hgDAF12 UAS-luciferase reporter, agonist luminescence; normalized to butyrate control; activation, % at 6.8 µM; hit rate 1.8% among 370,000; AID 687014;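 active means activation above a cutoff set at the mean of all screened compounds plus 3 SD, cut at about 10% in these data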;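 further: 0% = DMSO wells and 100% = sodium butyrate wells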
DAX1 inh-1: NR0B1 (DAX1) inhibition | P51843 | HEK293 Gal4-DAX1 luciferase reporter, luminescence | inhibition, % at 6.75 µM | hit rate 0.99% among 340,000 | AID 504766;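 active means inhibition above the mean over all tested compounds plus 3 SD, cut at about 4.2% in these data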;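 further: 0% = DAX1-transfected cells with DMSO and 100% = empty-vector control cells with DMSO; inhibition shows as a rise in luminescence from relieved DAX1 repression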
Target sequence (P51843 207-470 limits assumed): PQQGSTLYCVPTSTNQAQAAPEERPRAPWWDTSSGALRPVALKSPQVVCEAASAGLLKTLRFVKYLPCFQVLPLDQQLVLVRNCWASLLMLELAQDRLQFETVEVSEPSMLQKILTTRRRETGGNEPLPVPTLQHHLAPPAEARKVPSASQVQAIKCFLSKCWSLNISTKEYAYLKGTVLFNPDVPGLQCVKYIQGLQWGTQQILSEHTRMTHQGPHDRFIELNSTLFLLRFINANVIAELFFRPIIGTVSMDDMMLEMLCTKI
ssDAF12 agonist: S. stercoralis DAF-12 activation, primary screen. HEK293 ssDAF-12/GRIP1 lit1-tk-luc reporter, luminescence; % of 3 µM dafachronic acid response. activation, % at 6.8 µM. hit rate 1% among 370,000. AID 652126;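 active means activation above the mean over all tested compounds plus 3 SD, cut at about 0.9% in these data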;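 further: 0% = DMSO-only wells and 100% = 3 µM delta7-dafachronic acid wells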
DAX1 inh-2: inhibitors of DAX1 repression of SF-1 activated StAR promoter. HEK293T StAR-luciferase reporter, SF-1/DAX-1 repression relief. inhibition, % at 6.8 µM. hit rate 1.1% among 370,000;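 active means inhibition above the mean over all tested compounds plus 3 SD, cut at about 3.6% in these data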;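 further: 0% = DAX-1 cells with DMSO and 100% = cells lacking DAX-1 with DMSO; higher inhibition means more luminescence from relief of DAX-1 repression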
hcDAF12 agonist: activators of H. contortus DAF-12 nuclear receptor; HEK293 hcDAF-12 lit1-tk-luc reporter, luminescence; 0% DMSO, 100% Δ7-dafachronic acid; AID 652067; activation, % at 6.8 µM; hit rate 1.4% among 370,000;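 active means activation above the mean of all tested compounds plus 3 SD, cut at about 5.5% in these data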;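 further: 100% = response to 3 µM Δ7-dafachronic acid high control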
hgDAF12 conf: confirmation of H. glycines DAF-12 agonists | shares compounds with hgDAF12 agonist | HEK293 GAL4-hgDAF12 luciferase reporter, agonist mode; percent of butyrate response | activation, % at 6.8 µM | hit rate 80% among 3,300;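 active means mean activation over triplicate wells above the hit cutoff derived from the earlier primary screen, cut at about 11% in these data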;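 further: 0% = DMSO low control and 100% = 2 mM sodium butyrate high control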
LXRb DAF12 ctr: LXR-beta agonism as DAF-12 counter-screen. 3,300 tested, under 10 active. HEK293 Gal4-LXR luciferase reporter, 24 h. AID 743051. activation, % at 6.8 µM. shares compounds with hgDAF12 agonist;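 active means mean activation of the triplicate above a set limit carried over from the primary screen, none filed active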
An asterisk follows results filed as active; x = no result given.

SMILES	hgDAF12 agonist	DAX1 inh-1	ssDAF12 agonist	DAX1 inh-2	hcDAF12 agonist	hgDAF12 conf	LXRb DAF12 ctr
c1cn2cc(-c3ccc4c(c3)OCO4)nc2s1	16.2*	-0.3	1.6*	4.3*	6.5*	15.6*	0.8
O=C(c1cc(-c2ccc3c(c2)OCO3)on1)N1CCOCC1	8.4	-1.1	0.2	2.7	3.5	x	x
Cc1ccc(-c2cc(C(=O)Nc3cc(C)ccc3O)no2)cc1	1.9	0.9	-1.4	-0.6	0.0	x	x
Cc1ccc2ccc3ccc(C)nc3c2n1	-2.9	-3.4	-1.4	-5.6	-2.9	x	x
COc1ccccc1/C=C/C(=O)Nc1ccc2c(c1)OCCO2	17.0*	-2.1	0.3	2.8	5.3	18.4*	0.8
Cc1ccc(C)c(NC(=O)CNC(=O)N2CC(=O)Nc3ccccc32)c1	1.3	0.2	-0.8	0.3	-0.7	x	x
C#CCN1CC(COc2ccccc2)Oc2cccc(Oc3ccc(OC)cc3)c2S1(=O)=O (stereo not drawn)	-0.6	x	-1.3	0.1	1.4	x	x
Cc1cccc(-n2ncc3c(N(C)Cc4ccccc4)ncnc32)c1	15.5*	4.1	-0.5	4.0*	1.9	14.4*	0.7
O=C(C=Cc1ccc(O)c(O)c1)NCC(=O)NC(Cc1ccccc1)C(=O)O (stereo not drawn)	0.7	x	-1.4	0.9	-0.6	x	x
CCOC(=O)c1c(C)[nH]c(C(=O)CSc2ccccc2)c1C	17.8*	-0.3	0.8	3.5	5.6*	13.7*	1.1
COc1ccc(-c2cc(=Nc3c(C)n(C)n(-c4ccccc4)c3=O)c3ccccc3o2)cc1	18.6*	5.3*	0.8	3.5	6.0*	11.9*	0.3
COc1ccc(-c2cc(-c3ccccc3)c(-c3ccccc3)nn2)cc1	5.5	x	0.1	0.8	3.4	x	x
CCCCOCCCNC(=O)C[C@H]1C[C@@]2(C(=O)OC)C(=C[C@H](C3CCCC3)O[C@@H]2C)N(Cc2ccccc2)C1=O	0.2	x	-0.9	0.7	-1.2	x	x
COC(=O)C1(C)Nc2ccccc2C(=O)N1c1ccccc1OC (stereo not drawn)	1.1	-0.9	-0.2	0.4	-0.8	x	x
CCCCOC(=O)c1nnc(-c2ccc(Cl)cc2)o1	2.0	0.4	-1.4	0.5	0.0	x	x
Cc1ccc(NC(=O)C2CCN(S(=O)(=O)c3cccnc3)CC2)cc1C	-2.9	-0.3	-1.4	-1.5	-1.6	x	x
O=C(Nc1ccc(Cl)cc1Cl)C1=Cc2ccccc2OC1	14.4*	3.0	0.3	3.2	5.2	17.6*	1.1
O=C(Nc1ccc([N+](=O)[O-])cc1)Nc1ccc2c(c1)OCCO2	17.1*	3.1	0.1	0.1	2.8	19.5*	0.8
Cc1onc(-c2c(Cl)cccc2Cl)c1C(=O)N1CCCc2ccccc21	-3.4	-1.4	-1.4	-0.8	0.4	x	x
N#Cc1ccc(NC(=O)OC2CCC23CCC(c2ccccc2)CC3)cc1 (stereo not drawn)	0.5	x	-1.3	-2.1	-0.1	x	x
O=C(Nc1ccc2c(c1)OCO2)Nc1ccc2c(c1)OCO2	22.2*	1.4	0.5	4.0*	5.2	16.8*	0.7
C/C(=N/NC(=O)c1ccccc1)C1=C(O)CC(C)(C)CC1=O	14.3*	1.9	-0.9	1.8	3.5	3.2	0.2
Fc1cccc2sc(Nc3nc4cc5c(cc4s3)OCO5)nc12	15.9*	0.7	1.1*	3.2	6.3*	13.6*	0.6
CC(C)(C)N(Cc1cn(CC2CCCCC2)nn1)S(=O)(=O)c1ccccc1Br	2.1	x	-1.3	-0.9	-4.2	x	x
Cc1ccc(-n2ncc3c(=O)n(CC(=O)N(C)C)cnc32)cc1C	4.4	0.8	0.1	0.1	0.9	x	x
SMILES	hgDAF12 agonist	DAX1 inh-1	ssDAF12 agonist	DAX1 inh-2	hcDAF12 agonist	hgDAF12 conf	LXRb DAF12 ctr
C[C@@H]1CCN(C2CC2)S(=O)(=O)c2ccc(N3CCC[C@@H]3C)cc2O1	1.1	x	-1.0	-1.2	-0.6	x	x
Nc1nccc(-c2cc(-c3ccc(Cl)cc3Cl)no2)n1	14.8*	10.1*	1.9*	2.5	5.7*	19.6*	1.0
O=S1(=O)c2ccc(Br)cc2OC[C@H](Cc2ccccc2)N1Cc1cn(Cc2ccc(Cl)cc2)nn1	3.4	x	-0.9	-1.3	0.8	x	x
COc1oc(-c2ccccc2C)nc1C(F)(F)F	0.6	0.5	-0.7	-0.1	-1.3	x	x
CC(=O)Cn1cnc2c(cnn2-c2ccc(C)c(C)c2)c1=O	15.3*	3.3	0.8	0.7	-2.9	12.3*	0.4
Fc1ccccc1Cn1nnc(-c2ccc3c(c2)OCO3)n1	13.9*	4.0	1.3*	3.7*	5.3	18.7*	0.9
